Several values for one entry are separate records, joined by “and”; a condition that tells them apart may be missing. Equal entries are not always repeated. Out of some 16,000 compounds screened, about 4,000 (25%) were called active. Inconclusive results (about 26%) are left out. The call rests on the fitted dose curve; in most records, active means well fitted curve in the direction sought with a large enough effect; inconclusive means small, poorly fitted or top-dose-only effect, or effect the other way; inactive means no such curve, though single readings can be large or run the other way. Only a sample is shown.
Molecular target: Cytochrome P450 2C9 (Homo sapiens) (UniProt P11712)
Test: Cytochrome panel assay with activity outcomes
Settings: recombinant CYP, pro-luciferin dealkylation, luminescence, p450-cyp2c9; series mostly up to 57.1 µM; activity, negative = inhibition: at the top concentration
On the % scale 0 is the no-effect control and ±100 the full control effect.

Sequence of Cytochrome P450 2C9 (Homo sapiens) (P11712 whole entry, looked up): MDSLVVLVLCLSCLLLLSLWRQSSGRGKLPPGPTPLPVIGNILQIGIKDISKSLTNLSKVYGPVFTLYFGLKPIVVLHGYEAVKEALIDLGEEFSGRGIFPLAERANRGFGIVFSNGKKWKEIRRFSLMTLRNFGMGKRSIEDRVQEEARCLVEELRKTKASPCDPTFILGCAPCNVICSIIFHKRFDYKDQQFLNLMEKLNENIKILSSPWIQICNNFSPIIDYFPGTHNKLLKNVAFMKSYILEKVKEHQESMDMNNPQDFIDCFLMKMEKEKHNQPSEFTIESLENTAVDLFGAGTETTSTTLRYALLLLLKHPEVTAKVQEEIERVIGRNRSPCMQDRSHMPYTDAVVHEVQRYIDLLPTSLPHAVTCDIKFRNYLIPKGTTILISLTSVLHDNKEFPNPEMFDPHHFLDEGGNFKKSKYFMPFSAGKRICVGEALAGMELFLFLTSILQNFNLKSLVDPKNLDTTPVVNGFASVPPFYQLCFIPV

activity, negative = inhibition, inactive:
c1ccc(Nc2nc(-c3ccc4c(c3)OCO4)nc3ccccc23)cc1 -5.32% [at 2.29 µM], CCOC(=O)NCN1C(=O)C2C3C=CC(C3)C2C1=O (stereo unspecified) -3.37%, CCC#CCOCC(=O)Nc1ccccc1 8.29%, O=C(O)C1C2CCC(C2)C1C(=O)NCc1ccco1 (stereo unspecified) -7.58%, NC(=O)NC(=O)[C@H]1CCCC[C@@H]1C(=O)O 7.71% [at 11.4 µM], Cc1cccc(C)c1NC(=O)COc1cccc(/C=N/NC(=O)C(=O)NCc2ccccc2)c1 -7.69%, Nc1ncnc2c1cnn2-c1ccccc1 -25.6%, CCN1C(=O)[C@H]2[C@H]3[C@H](O)[C@H](O)C/C(=N/O[C@@H](C)c4cn([C@H]5COC[C@H]5O)nn4)[C@@H]3CC[C@@H]2C1=O 9.59% [at 11.4 µM], CCN1C(=O)[C@H]2[C@H]3[C@H](O)[C@H](O)C/C(=N/O[C@@H](C)c4cn([C@H](CO)Cc5ccccc5)nn4)[C@@H]3CC[C@@H]2C1=O -13.4% [at 11.4 µM] and 2.69% [at 11.4 µM], C[N+]1(C)CCC(=C(c2ccccc2)c2ccccc2)CC1 8.49% [at 25.6 µM], Cc1ccc(C(c2nnnn2C2CCCC2)N2CCN3CCCC3C2)cc1 (stereo unspecified) -15.1%, CC(C)CN1CCC2(CC1)CCN(S(=O)(=O)c1ccccc1)CC2 2.64%, Cc1cnc(CNc2nc(-c3ccccc3Cl)nc3ccccc23)cn1 7.89% [at 2.29 µM], COc1ccc2c(=O)cc(-c3ccncc3)oc2c1OC -7.78% [at 11.4 µM], CC1(C)[C@@H]2CC[C@]1(C)[C@@H](OC(=O)CSC#N)C2 -16.1% [at 11.4 µM], CC1(C)[C@@H]2CC[C@]1(C)[C@@H](OC(=O)/C=C\c1ccccc1)C2 -14.1% [at 11.4 µM], COc1ccc(-n2c(=O)cnc3cnc(OC)nc32)cc1 25.6%, c1ccc2c(N3CCNCC3)nc(-c3ccc4c(c3)OCO4)nc2c1 12.6% [at 2.29 µM], NS(=O)(=O)Cc1noc2ccccc12 8.47%, CCn1c(C)nc2cc(S(=O)(=O)C(F)F)ccc21 -25.1%, Cc1c(Cl)cccc1NC(=O)CCC(=O)NNC(=O)c1ccco1 -25.4%, CCN1C(=O)[C@H]2[C@H]3[C@H](O)[C@H](O)C/C(=N/O[C@@H]4O[C@@H](COC(C)=O)[C@@H](OC(C)=O)[C@@H](OC(C)=O)[C@H]4OC(C)=O)[C@@H]3CC[C@@H]2C1=O 19.4% [at 11.4 µM], O=C1S/C(=C/c2ccc(N3CCOCC3)o2)C(=O)N1Cc1ccc(F)cc1 -19.5%, O=C1[C@H]2[C@H]3[C@H](O)[C@H](O)C/C(=N/OCc4ccccc4)[C@@H]3CC[C@@H]2C(=O)N1C[C@@H]1CCCO1 7.38% [at 11.4 µM], COc1cccc(-c2cc(C(F)(F)F)n3ncc(S(=O)(=O)c4ccccc4)c3n2)c1 -9.21%, CC(=O)SCC[N+](C)(C)C 9.28%, Cc1cnc(CNc2ncnc3ccc(-c4ccccc4Cl)cc23)cn1 -25% [at 2.29 µM], CCSc1nc2c(c(=O)[nH]1)C(c1ccccn1)C1=C(CC(C)(C)CC1=O)N2 (stereo unspecified) -6.53%, C[N+](C)(N)CCC[N+](C)(C)N 15.9% [at 11.4 µM], O=C(c1ccco1)N1CCC2(CC1)CN(c1cccc(-c3ccccc3)c1)C2 -6.53%, CC(CC(=O)O)(CC(=O)O)C(=O)O -9.5% [at 11.4 µM], COc1cc(N=C(N)N=C(N)N)c2ncccc2c1 8.03% [at 11.4 µM], CC(C)(C[C@@]1(C)NC(=O)NC1=O)OCc1ccccc1 9.56% [at 11.4 µM], COc1cccc(Nc2ncc3nc(-c4cccs4)c(=O)n(Cc4cccs4)c3n2)c1 -15.7%, CC(C)(C)c1ccc(COC(=O)CNC(=O)CNC(=O)Cc2ccccc2)cc1 -35.6%, Cn1cnc([N+](=O)[O-])c1Sc1nc(N)nc2c1ncn2[C@H]1C[C@H](O)[C@@H](CO)O1 -1.03% [at 11.4 µM], O=C(O)c1ccccc1C(=O)Nc1nccs1 -17.5%, O=C(N/N=C/c1ccccn1)c1ccco1 61.6%, COc1cccc(Nc2ncc3nc(C)c(=O)n(C4CC4)c3n2)c1 -17.1%, CCN1CCCC1CNC(=O)CCNC(=O)c1cc(OC)c(OC)c(OC)c1 (stereo unspecified) 2.4%, Cc1nccn1C[C@@H]1CCc2c(c3ccccc3n2C)C1=O 12.3% [at 25.6 µM], C[C@@H](Cc1ccccc1)Nc1ncnc2c1ncn2[C@@H]1O[C@@H](CO)[C@H](O)[C@@H]1O 18.9%, O=C(c1ccc(Cl)cc1)N1CCN(C(=O)c2ccco2)CC1 -19.8%, COc1ccc(NC2=NC(=S)N(c3ccc(C)cc3)C23CCCCC3)cc1 20.2%, Cn1ccnc1C[C@@](C)(O)c1ccccc1 4.93% [at 11.4 µM], O=C(Cn1cccc1)NC1CCCCCC1 -26.8%, COc1ccccc1CN1CCC2(CC1)CCN(C(=O)c1cccn1C)CC2 8.97%, NNC(=O)CNc1cccc(Br)c1 1.94% [at 11.4 µM], Cc1cc(C)n2nc(SCC(=O)N/N=C/c3ccccc3F)nc2n1 -19.2%, O=S(=O)(O)c1ccc2cc(N=Nc3cc(S(=O)(=O)O)c4cccnc4c3O)ccc2c1 -4.09% [at 11.4 µM], Cc1noc(C)c1C(=O)N1CCC2(CC1)CN(c1ccccc1)C2 1.9%, O=C(O)CNC(=O)[C@@H](CS)Cc1ccccc1 11.8% [at 25.6 µM], CC[N+](CC)(CC)CCOc1cccc(OCC[N+](CC)(CC)CC)c1OCC[N+](CC)(CC)CC 22.4% [at 25.6 µM], COc1ccc(NC(=O)N2CC[C@@]3(CCCN(C(=O)c4cccn4C)C3)C2)cc1 -3.34%, CC(=O)n1nc(-c2ccco2)nc1N -29.7%, CN(CC(=O)O)CC(=O)O -7.68% [at 11.4 µM], CC(C)(S)[C@H](N)C(=O)O 3.44% [at 11.4 µM]

AC50, active:
Cc1ccc(Cl)cc1N1CCN(S(=O)(=O)c2ccc3c(c2)OCCO3)CC1 2.82 µM, CCC(CC)c1nnc(NC(=O)c2cccc(S(=O)(=O)N3CCc4ccccc43)c2)s1 1.58 µM, CCNc1ccc(Br)cc(C(=O)/C=C/c2ccc3c(c2)OCO3)c1=O 11.2 µM, N#Cc1ccc(C2=NC(C(F)(F)F)(C(F)(F)F)c3c(n(Cc4ccco4)c(=O)[nH]c3=O)N2)cc1 0.398 µM, Nc1nc(Nc2ccccc2)nc2c1ncn2[C@@H]1O[C@@H](CO)[C@H](O)[C@H]1O 0.794 µM, Cc1ccc(NC(=O)N/C=C/c2ccco2)cc1C 15.8 µM, Cc1ccc(N(Cc2ccc([N+](=O)[O-])cc2)C(=O)c2ccco2)cc1 3.16 µM, C/C(=N\Nc1ccc([N+](=O)[O-])cc1)c1cccc(N)c1 5.62 µM, O=C(CN1CCN(c2ccc(Cl)cc2)CC1)Nc1cccc(F)c1 2.82 µM, CC(Oc1ccccc1)c1ccnn1S(=O)(=O)c1ccccc1 (stereo unspecified) 4.47 µM, N=C(N)SCc1nc2ccccc2c(=O)n1-c1ccccc1Cl 3.16 µM, CCCCC(=O)NNC(=S)NC(=O)c1cccc([N+](=O)[O-])c1 10 µM, CCOC(=O)c1ccccc1OCc1cc(/C=N/n2cnnc2)ccc1OC 2.24 µM, COc1ccc(-c2cn3c(C)c(C(=O)NCCN4CCOCC4)sc3n2)cc1 7.94 µM, Cc1cc(Cc2cc(Cc3cc(C)cc(C(C)(C)C)c3O)c(C)cc2C)c(O)c(C(C)(C)C)c1 3.16 µM, O=C(c1ccc(COc2ccc(F)cc2)o1)n1cccn1 17.8 µM, CC(C)CC1NC(=S)N(C2CCCCC2)C1=O (stereo unspecified) 17.8 µM, Cc1ccc2nc(/C(C#N)=C\c3ccc(OC(=O)c4cccs4)cc3)[nH]c2c1 2 µM, CCCC/C=C/C(NC(=O)c1ccc(C(F)(F)F)cc1)c1ccccc1 (stereo unspecified) 2 µM, CCOC(=O)c1c(N2C(=O)Nc3cc(Cl)c(Cl)cc3N2O)sc2c1CCCCC2 3.55 µM, CC(=O)Nc1cccc(C(=O)OC(C(=O)c2ccc(C)c(C)c2)c2ccccc2)c1 (stereo unspecified) 3.98 µM, COc1ccc(-c2cc(C(F)(F)F)n3nc(C(=O)N4CCCCC4)cc3n2)cc1 25.1 µM, Cc1cccc(C)c1NC(=O)C(c1ccc(Cl)cc1Cl)N1CCCCC1 (stereo unspecified) 14.1 µM, CCCc1nn(-c2ccccc2)c2c1C(c1cccs1)C(C#N)=C(N)O2 (stereo unspecified) 4.47 µM, Oc1c(Cl)cc(C(c2cc(Cl)c(O)c(Cl)c2)C(c2cc(Cl)c(O)c(Cl)c2)c2cc(Cl)c(O)c(Cl)c2)cc1Cl 0.1 µM, Cc1ccc(C(=O)NCCNc2ccc(Cl)cc2[N+](=O)[O-])o1 10 µM, CC12c3ccccc3C(c3ccccc31)C1C(=O)N(Cc3cccnc3)C(=O)C12 (stereo unspecified) 11.2 µM, CN(C)c1ncc2nc(-c3ccccc3)c(=O)n(CCc3ccccc3)c2n1 0.631 µM, Cc1ccc(SCCNC(=O)c2ccccc2)cc1 17.8 µM, O=C(Cc1ccccc1)Nc1nc2ccc(Cl)cc2c2nc(-c3ccco3)nn12 3.16 µM, COCCn1c(=O)[nH]c2cc(C(=O)N3CCN(c4ccccc4OC)CC3)ccc2c1=O 7.94 µM, Cc1nnc(-c2cnn(-c3ccccc3)c2N)n1Cc1ccncc1 14.1 µM, O=C1CN=C(Nc2ccccc2)N1Cc1cccs1 17.8 µM, Cn1c(=O)c2c(nc(N3CCN(c4ccccn4)CC3)n2Cc2ccccc2Cl)n(C)c1=O 3.55 µM
